PubChem BioAssay AID1159580 (chemical genetic matrix, 2015)
Hit rate of the full screen: of about 5,500 compounds, about 2,000 (36%) were called active. Not shown: some 18% with an inconclusive outcome. No stated cut-off is given here; in the data, active means normalized growth mostly below about 0.91 (no sharp cut-off); inconclusive means no clear call, values can overlap the other calls; inactive means mostly above about 0.92. The list shows a part of the results.

Assay: chemical genetic growth profiling, strain panel (AID 1159580);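 further: tested at 20 µM; growth read once vehicle control cultures reached saturation at 30 °C; 1 = growth at the plate median or of vehicle wells; lower values mean less growth of the strain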
Conditions: growth OD

Measured: normalized growth

COC1=CC23CCCN2CCc2cc4c(cc2C3C1O)OCO4 (centres undefined)
inactive: S. cerevisiae deletion strains, locus YJL187C, strain SWE1, hits give low values 1.02 | S. cerevisiae deletion strains, locus YJR043C, strain POL32, hits give low values 0.999 | S. cerevisiae deletion strains, locus YJR066W, strain TOR1, hits give low values 0.92 | S. cerevisiae deletion strains, locus YJR075W, strain HOC1, hits give low values 1.01 | S. cerevisiae deletion strains, locus YKL009W, strain mrt4, hits give low values 1.01 | S. cerevisiae deletion strains, locus YKL068W, hits give low values 1 | S. cerevisiae deletion strains, locus YKL085W, strain MDH1 (second series), hits give low values 1.01 | S. cerevisiae deletion strains, locus YKL085W, strain MDH1, hits give low values 1.01 | S. cerevisiae deletion strains, locus YKL160W, strain elf1, hits give low values 1.02 | S. cerevisiae deletion strains, locus YKL190W, strain CNB1, hits give low values 1 | S. cerevisiae deletion strains, locus YKR001C, strain vps1, hits give low values 1.01 | S. cerevisiae deletion strains, locus YKR026C, strain gcn3, hits give low values 1.02 | S. cerevisiae deletion strains, locus YKR091W, strain srl3, hits give low values 1.02 | S. cerevisiae deletion strains, locus YLL001W, strain dnm1, hits give low values 1.02 | S. cerevisiae deletion strains, locus YLL026W, hits give low values 1.02 | S. cerevisiae deletion strains, locus YLL041C, strain sdh2, hits give low values 1.02 | S. cerevisiae deletion strains, locus YLR027C, strain aat2, hits give low values 1.01 | S. cerevisiae deletion strains, locus YLR039C, strain RIC1, hits give low values 1.04 | S. cerevisiae deletion strains, locus YLR058C, strain SHM2, hits give low values 1 | S. cerevisiae deletion strains, locus YLR102C, strain apc9, hits give low values 1 | S. cerevisiae deletion strains, locus YLR113W, strain HOG1, hits give low values 0.959 | S. cerevisiae deletion strains, locus YLR221C, strain rsa3, hits give low values 1.03 | S. cerevisiae deletion strains, locus YLR258W, strain gsy2, hits give low values 1.02 | S. cerevisiae deletion strains, locus YLR262C, strain YPT6 (second series), hits give low values 1.04 | S. cerevisiae deletion strains, locus YLR262C, strain YPT6, hits give low values 1.04 | S. cerevisiae deletion strains, locus YLR268W, strain sec22, hits give low values 1.02 | S. cerevisiae deletion strains, locus YLR320W, strain mms22, hits give low values 1.05 | S. cerevisiae deletion strains, locus YLR330W, strain CHS5, hits give low values 1 | S. cerevisiae deletion strains, locus YLR342W, strain FKS1 (second series), hits give low values 0.997 | S. cerevisiae deletion strains, locus YLR342W, strain FKS1, hits give low values 1.02 | S. cerevisiae deletion strains, locus YLR357W, strain rsc2, hits give low values 1.06 | S. cerevisiae deletion strains, locus YLR370C, strain arc18, hits give low values 1.03 | S. cerevisiae deletion strains, locus YLR371W, strain rom2, hits give low values 1.01 | S. cerevisiae deletion strains, locus YLR384C, strain iki3, hits give low values 1.02 | S. cerevisiae deletion strains, locus YLR418C, strain cdc73, hits give low values 0.992 | S. cerevisiae deletion strains, locus YML016C, strain PPZ1, hits give low values 1 | S. cerevisiae deletion strains, locus YML032C, strain rad52, hits give low values 0.98 | S. cerevisiae deletion strains, locus YML120C, strain ndi1, hits give low values 1.02 | S. cerevisiae deletion strains, locus YML124C, strain tub3, hits give low values 1 | S. cerevisiae deletion strains, locus YMR058W, strain fet3, hits give low values 1.03 | S. cerevisiae deletion strains, locus YMR078C, strain ctf18, hits give low values 1.01 | S. cerevisiae deletion strains, locus YMR125W, strain sto1, hits give low values 1.04 | S. cerevisiae deletion strains, locus YMR129W, hits give low values 1.02 | S. cerevisiae deletion strains, locus YMR205C, strain PFK2, hits give low values 1.05 | S. cerevisiae deletion strains, locus YMR223W, strain ubp8, hits give low values 1.01 | S. cerevisiae deletion strains, locus YMR231W, strain pep5, hits give low values 1.02 | S. cerevisiae deletion strains, locus YMR307W, strain GAS1, hits give low values 0.984 | S. cerevisiae deletion strains, locus YNL067W, strain RPL9B, hits give low values 0.99 | S. cerevisiae deletion strains, locus YNL071W, strain lat1, hits give low values 1.02 | S. cerevisiae deletion strains, locus YNL183C, strain NPR1, hits give low values 0.926 | S. cerevisiae deletion strains, locus YNL209W, strain ssb2, hits give low values 1.02 | S. cerevisiae deletion strains, locus YNL233W, strain BNI4, hits give low values 0.989 | S. cerevisiae deletion strains, locus YNL248C, strain rpa49, hits give low values 1.04 | S. cerevisiae deletion strains, locus YNL250W, strain rad50, hits give low values 1.01 | S. cerevisiae deletion strains, locus YNL271C, strain bni1, hits give low values 1.01 | S. cerevisiae deletion strains, locus YNL298W, strain CLA4, hits give low values 1.01 | S. cerevisiae deletion strains, locus YNL307C, strain MCK1, hits give low values 1.01 | S. cerevisiae deletion strains, locus YNL322C, strain KRE1 (second series), hits give low values 1.02 | S. cerevisiae deletion strains, locus YNR049C, strain mso1, hits give low values 1.05 | S. cerevisiae deletion strains, locus YNR052C, strain pop2, hits give low values 1 | S. cerevisiae deletion strains, locus YOL012C, strain htz1 0.879 | S. cerevisiae deletion strains, locus YOL147C, strain pex11, hits give low values 1.01 | S. cerevisiae deletion strains, locus YOR001W, strain rrp6, hits give low values 1.04 | S. cerevisiae deletion strains, locus YOR061W, strain CKA2, hits give low values 1.01 | S. cerevisiae deletion strains, locus YOR069W, strain VPS5, hits give low values 1.01 | S. cerevisiae deletion strains, locus YOR070C, strain gyp1, hits give low values 1.02 | S. cerevisiae deletion strains, locus YOR080W, strain dia2, hits give low values 1.03 | S. cerevisiae deletion strains, locus YOR083W, strain WHI5, hits give low values 1.03 | S. cerevisiae deletion strains, locus YOR106W, strain vam3, hits give low values 1.03 | S. cerevisiae deletion strains, locus YOR136W, strain idh2, hits give low values 1.01 | S. cerevisiae deletion strains, locus YOR144C, strain elg1, hits give low values 1.01 | S. cerevisiae deletion strains, locus YOR184W, strain ser1, hits give low values 0.999 | S. cerevisiae deletion strains, locus YOR231W, strain MKK1, hits give low values 0.972 | S. cerevisiae deletion strains, locus YOR265W, strain rbl2, hits give low values 1.05 | S. cerevisiae deletion strains, locus YOR270C, strain vph1, hits give low values 1.09 | S. cerevisiae deletion strains, locus YOR290C, strain snf2, hits give low values 1 | S. cerevisiae deletion strains, locus YOR316C, strain cot1, hits give low values 1.01 | S. cerevisiae deletion strains, locus YPL051W, strain arl3, hits give low values 1.02 | S. cerevisiae deletion strains, locus YPL055C, strain LGE1, hits give low values 0.999 | S. cerevisiae deletion strains, locus YPL078C, strain atp4, hits give low values 1.03 | S. cerevisiae deletion strains, locus YPL106C, strain sse1, hits give low values 1.03 | S. cerevisiae deletion strains, locus YPL240C, strain hsp82, hits give low values 1.02 | S. cerevisiae deletion strains, locus YPL256C, strain CLN2, hits give low values 0.949 | S. cerevisiae deletion strains, locus YPR119W, strain clb2, hits give low values 1 | S. cerevisiae deletion strains, locus YPR141C, strain kar3, hits give low values 1.01 | S. cerevisiae deletion strains, locus YPR163C, strain tif3, hits give low values 1.01 | S. cerevisiae deletion strains, locus YPR167C, strain met16, hits give low values 0.998 | S. cerevisiae deletion strains, strain wtn01, hits give low values 1.02 | S. cerevisiae strains, strain wild type, hits give low values 1
